This is an account of results in the supplement of paper PMC12819154, “High-throughput peptide-centric local stability assay extends protein–ligand identification to membrane proteins, tissues and bacteria” (Nature Structural & Molecular Biology, 2025).

Compound in the test: Nc1ncnc2c1ncn2[C@@H]1O[C@H](COP(=O)(O)OP(=O)(O)OP(=O)(O)O)[C@@H](O)[C@H]1O [adenosine 5'-triphosphate]
Kind of test: log2 fold change of tryptic peptide abundance, ligand vs vehicle (limited proteolysis) (log2 ratio); higher = more trypsin-susceptible (destabilized). The settings on record: ligand concentration: 5 mM; sample: E. coli desalted lysate; replicate design: treated before aliquoting. As for the experimental part: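 HT-PELSA: desalted E. coli K-12 BW25113 lysate (with 12 mM MgCl2) incubated with 5 mM ATP (pH 7) or water for 30 min at 25 C, then a 4 min trypsin pulse at 22 C. Peptides were quantified by DIA-MS (4 replicates). Value is the peptide log2 fold change (treated/control); negative = stabilized. Scale: negative = ligand-stabilized region.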
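Further: lysate desalted by size exclusion to strip endogenous ATP, peptide intensities built from DIA-NN precursor signals, and peptides missing any value discarded before comparison.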

UniProt P02925, sequence (P02925 whole entry): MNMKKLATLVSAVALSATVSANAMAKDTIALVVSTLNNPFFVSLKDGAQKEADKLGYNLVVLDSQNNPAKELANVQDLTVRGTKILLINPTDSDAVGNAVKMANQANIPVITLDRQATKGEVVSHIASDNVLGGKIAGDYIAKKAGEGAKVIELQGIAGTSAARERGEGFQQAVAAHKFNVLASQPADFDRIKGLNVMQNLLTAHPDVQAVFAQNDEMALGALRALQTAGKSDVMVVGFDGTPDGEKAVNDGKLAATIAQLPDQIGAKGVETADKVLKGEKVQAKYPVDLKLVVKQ
UniProt P07023, sequence (P07023 whole entry): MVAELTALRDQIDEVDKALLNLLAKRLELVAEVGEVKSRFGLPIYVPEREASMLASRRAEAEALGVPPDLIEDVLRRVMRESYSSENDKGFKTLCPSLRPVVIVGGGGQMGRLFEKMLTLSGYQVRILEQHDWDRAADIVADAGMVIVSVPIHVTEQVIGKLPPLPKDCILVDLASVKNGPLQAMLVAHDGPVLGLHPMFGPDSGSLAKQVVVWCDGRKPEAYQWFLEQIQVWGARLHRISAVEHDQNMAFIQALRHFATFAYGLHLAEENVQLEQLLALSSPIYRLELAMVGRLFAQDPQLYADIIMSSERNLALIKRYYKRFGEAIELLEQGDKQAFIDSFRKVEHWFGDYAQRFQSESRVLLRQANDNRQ
UniProt P06709, sequence (P06709 whole entry): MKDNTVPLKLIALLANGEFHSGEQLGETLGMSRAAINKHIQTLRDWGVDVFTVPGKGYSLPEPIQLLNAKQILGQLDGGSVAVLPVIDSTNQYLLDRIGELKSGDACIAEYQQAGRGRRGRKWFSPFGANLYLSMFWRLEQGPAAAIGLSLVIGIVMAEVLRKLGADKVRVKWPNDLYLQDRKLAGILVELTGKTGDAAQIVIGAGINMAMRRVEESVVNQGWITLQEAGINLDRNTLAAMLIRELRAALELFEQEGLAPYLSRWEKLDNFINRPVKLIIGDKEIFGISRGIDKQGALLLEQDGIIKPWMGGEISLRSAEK
UniProt P76330, sequence (P76330 whole entry): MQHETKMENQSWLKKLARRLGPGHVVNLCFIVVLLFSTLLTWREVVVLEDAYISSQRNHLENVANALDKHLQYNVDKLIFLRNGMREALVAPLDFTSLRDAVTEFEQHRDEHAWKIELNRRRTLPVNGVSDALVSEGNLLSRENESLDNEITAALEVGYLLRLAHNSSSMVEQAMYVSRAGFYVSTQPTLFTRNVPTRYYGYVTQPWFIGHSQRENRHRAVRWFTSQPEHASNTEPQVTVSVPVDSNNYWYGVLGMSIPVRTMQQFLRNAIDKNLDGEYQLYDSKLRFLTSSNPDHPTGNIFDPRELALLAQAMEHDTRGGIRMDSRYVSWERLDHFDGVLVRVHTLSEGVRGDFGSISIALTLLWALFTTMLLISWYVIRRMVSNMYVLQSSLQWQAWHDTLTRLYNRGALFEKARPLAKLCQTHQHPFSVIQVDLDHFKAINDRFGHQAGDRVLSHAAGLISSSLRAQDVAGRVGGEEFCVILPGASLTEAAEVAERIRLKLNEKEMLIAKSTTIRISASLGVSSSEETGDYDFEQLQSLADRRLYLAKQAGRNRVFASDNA
UniProt P75736, sequence (P75736 whole entry): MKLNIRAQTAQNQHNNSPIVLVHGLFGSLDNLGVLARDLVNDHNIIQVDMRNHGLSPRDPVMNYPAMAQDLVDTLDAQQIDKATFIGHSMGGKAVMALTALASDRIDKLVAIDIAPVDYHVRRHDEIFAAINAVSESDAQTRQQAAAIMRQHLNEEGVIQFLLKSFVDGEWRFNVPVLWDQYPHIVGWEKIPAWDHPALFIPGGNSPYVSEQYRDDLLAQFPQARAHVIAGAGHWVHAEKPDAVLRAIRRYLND
UniProt P24230, sequence (P24230 whole entry): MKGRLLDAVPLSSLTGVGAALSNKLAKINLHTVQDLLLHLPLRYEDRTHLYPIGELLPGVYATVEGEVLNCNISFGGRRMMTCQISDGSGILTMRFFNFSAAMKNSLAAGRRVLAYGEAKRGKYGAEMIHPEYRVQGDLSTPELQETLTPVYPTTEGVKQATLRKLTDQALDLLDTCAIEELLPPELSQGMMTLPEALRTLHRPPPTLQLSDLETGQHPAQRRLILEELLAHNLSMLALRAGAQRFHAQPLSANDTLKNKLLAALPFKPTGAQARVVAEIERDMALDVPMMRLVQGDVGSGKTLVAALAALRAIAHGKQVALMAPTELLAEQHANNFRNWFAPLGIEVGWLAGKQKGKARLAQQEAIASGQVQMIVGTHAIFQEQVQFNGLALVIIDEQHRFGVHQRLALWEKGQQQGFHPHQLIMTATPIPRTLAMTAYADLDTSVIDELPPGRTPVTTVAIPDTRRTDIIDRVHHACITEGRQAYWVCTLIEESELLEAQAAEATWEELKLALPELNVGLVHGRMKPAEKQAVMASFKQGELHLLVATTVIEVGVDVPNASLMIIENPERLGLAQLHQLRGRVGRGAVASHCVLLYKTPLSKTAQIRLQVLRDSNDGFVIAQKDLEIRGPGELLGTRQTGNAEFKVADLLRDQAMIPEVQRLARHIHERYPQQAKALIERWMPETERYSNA
UniProt P37025, sequence (P37025 whole entry): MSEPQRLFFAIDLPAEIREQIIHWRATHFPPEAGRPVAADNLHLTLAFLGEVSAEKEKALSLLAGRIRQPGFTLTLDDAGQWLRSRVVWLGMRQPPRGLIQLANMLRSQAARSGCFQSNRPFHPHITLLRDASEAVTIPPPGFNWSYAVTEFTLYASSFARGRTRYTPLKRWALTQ
UniProt P80668, sequence (P80668 whole entry): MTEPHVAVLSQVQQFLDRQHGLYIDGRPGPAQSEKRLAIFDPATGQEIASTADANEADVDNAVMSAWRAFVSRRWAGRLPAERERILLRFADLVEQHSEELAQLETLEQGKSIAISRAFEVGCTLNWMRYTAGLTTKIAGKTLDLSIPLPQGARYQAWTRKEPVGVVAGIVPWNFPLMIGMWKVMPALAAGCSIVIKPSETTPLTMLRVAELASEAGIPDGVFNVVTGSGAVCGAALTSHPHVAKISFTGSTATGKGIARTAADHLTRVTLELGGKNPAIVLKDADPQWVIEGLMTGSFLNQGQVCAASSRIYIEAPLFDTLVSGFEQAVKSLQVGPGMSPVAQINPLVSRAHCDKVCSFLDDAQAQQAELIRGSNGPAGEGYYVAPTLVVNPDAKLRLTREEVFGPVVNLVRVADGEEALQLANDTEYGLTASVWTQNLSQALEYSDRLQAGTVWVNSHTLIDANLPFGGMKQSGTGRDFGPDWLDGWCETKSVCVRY
UniProt P52101, sequence (P52101 whole entry): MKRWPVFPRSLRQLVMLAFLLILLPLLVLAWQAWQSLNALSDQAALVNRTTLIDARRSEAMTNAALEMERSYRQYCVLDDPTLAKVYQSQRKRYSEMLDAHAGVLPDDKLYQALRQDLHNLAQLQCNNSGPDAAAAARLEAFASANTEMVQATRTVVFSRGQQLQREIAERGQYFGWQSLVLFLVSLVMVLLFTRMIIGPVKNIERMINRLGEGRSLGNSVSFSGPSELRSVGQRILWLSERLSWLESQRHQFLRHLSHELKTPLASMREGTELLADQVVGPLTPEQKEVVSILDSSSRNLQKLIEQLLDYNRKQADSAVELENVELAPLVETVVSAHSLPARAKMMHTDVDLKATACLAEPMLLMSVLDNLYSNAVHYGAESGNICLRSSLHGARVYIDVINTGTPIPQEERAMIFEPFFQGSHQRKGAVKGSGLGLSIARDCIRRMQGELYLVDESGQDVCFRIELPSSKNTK
UniProt P16676, sequence (P16676 whole entry): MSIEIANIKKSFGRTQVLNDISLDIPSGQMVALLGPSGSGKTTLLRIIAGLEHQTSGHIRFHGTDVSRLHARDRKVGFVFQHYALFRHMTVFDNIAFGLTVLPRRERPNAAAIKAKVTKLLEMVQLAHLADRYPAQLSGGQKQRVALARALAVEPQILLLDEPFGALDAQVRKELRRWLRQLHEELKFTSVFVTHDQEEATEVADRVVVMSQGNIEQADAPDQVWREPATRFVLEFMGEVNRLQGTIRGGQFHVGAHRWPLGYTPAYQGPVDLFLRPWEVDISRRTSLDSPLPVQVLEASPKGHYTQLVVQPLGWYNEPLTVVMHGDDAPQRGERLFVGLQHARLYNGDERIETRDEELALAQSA
UniProt P08997, sequence (P08997 whole entry): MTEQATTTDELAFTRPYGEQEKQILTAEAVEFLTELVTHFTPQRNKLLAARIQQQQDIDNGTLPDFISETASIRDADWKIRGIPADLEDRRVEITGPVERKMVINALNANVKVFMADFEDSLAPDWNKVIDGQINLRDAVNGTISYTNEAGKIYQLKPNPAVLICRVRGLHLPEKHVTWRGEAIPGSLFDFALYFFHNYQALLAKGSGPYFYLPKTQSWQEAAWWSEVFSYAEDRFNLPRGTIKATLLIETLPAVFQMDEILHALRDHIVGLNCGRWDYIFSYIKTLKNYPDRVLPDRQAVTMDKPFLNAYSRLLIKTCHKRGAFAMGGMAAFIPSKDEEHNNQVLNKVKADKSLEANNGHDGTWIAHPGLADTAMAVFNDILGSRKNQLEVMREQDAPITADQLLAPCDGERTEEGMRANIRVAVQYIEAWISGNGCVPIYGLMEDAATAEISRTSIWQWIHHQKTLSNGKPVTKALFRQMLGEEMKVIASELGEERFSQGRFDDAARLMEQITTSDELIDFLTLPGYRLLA
UniProt P76027, sequence (P76027 whole entry): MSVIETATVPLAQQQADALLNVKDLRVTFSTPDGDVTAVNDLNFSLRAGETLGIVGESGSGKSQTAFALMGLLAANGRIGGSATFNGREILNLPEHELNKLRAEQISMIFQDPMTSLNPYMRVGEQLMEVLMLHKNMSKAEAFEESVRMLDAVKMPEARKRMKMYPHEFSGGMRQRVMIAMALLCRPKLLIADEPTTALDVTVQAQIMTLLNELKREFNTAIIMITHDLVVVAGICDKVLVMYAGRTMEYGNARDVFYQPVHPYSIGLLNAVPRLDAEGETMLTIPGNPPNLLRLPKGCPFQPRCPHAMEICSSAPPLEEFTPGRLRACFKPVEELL

“UniProt P24230 (peptide sequence: TLVAALAALR, peptide start residue: 303)”: the log2 fold change is -1.21.
For the target “UniProt P76558 (peptide sequence: TNLFMKPIFSQAR, peptide start residue: 427)”, the log2 fold change was 0.538.
The figure for “UniProt P76027 (peptide sequence: GCPFQPR, peptide start residue: 298)” is 1.56; for “UniProt P75736 (peptide sequence: SFVDGEWR, peptide start residue: 165)” it is -1.28; for “UniProt P15640 (peptide sequence: TSEWDER, peptide start residue: 323)” it is -1.28.
“UniProt P39342 (peptide sequence: MGPVTEDER, peptide start residue: 387)”: the log2 fold change was -1.06.
With “UniProt P08997 (peptide sequence: TLSNGKPVTK, peptide start residue: 467)”, the log2 fold change is -0.591.
The figure for “UniProt P52101 (peptide sequence: AMIFEPFFQGSHQR, peptide start residue: 414)” is 0.36; for “UniProt P37025 (peptide sequence: VVWLGMR, peptide start residue: 87)” it is -0.685.
As for “UniProt P37675 (peptide sequence: IVDLPMKLVGHK, peptide start residue: 78)”, the figure is 0.735; as for “UniProt P28630 (peptide sequence: LSLLWPDGK, peptide start residue: 188)”, -0.437; as for “UniProt P07023 (peptide sequence: KVEHWFGDYAQR, peptide start residue: 345)”, 0.528.
The figure for “UniProt P76330 (peptide sequence: FGHQAGDR, peptide start residue: 447)” is -3.47.
On to “UniProt P0AA37 (peptide sequence: LLLHAEMLTITHPAYGNSMTFK, peptide start residue: 193)”, for which the log2 fold change is -0.465.
For “UniProt P06709 (peptide sequence: VKWPNDLYLQDR, peptide start residue: 171)”, the log2 fold change is -0.523.
The figure for “UniProt P02925 (peptide sequence: IAGDYIAKK, peptide start residue: 136)” is 1.27.
The figure for “UniProt P05707 (peptide sequence: VGSKHNSGYSAAK, peptide start residue: 146)” is -3.4; for “UniProt P16676 (peptide sequence: LYNGDER, peptide start residue: 345)” it is 0.414; for “UniProt P80668 (peptide sequence: TAADHLTR, peptide start residue: 261)” it is -1.12.
The figure for “UniProt P0AB96 (peptide sequence: LCRPSEVVLEILPDAQK, peptide start residue: 105)” is 0.492.
